Inconclusive results are not listed. Calls of active or inactive are those of the source. Calls come from the whole dose curve; as a rule, active = well fitted activation curve with a large enough effect; inconclusive = small, poorly fitted or top-dose-only effect; inactive = flat fitted curve, though single readings scatter.

This test is described as follows: Primary redox qHTS assay for identification of artifact compounds. (AID 1845223).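 Note: 0% = DMSO and 100% = reference compound.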 The following applies: Amplex Red/HRP redox cycling with DTT, fluorescence; series mostly up to 53.8 µM; redox activity (% of DA3003): at the top concentration. Summed up:
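Amplex Red (25 uM) and HRP (250 mU/mL) in HBSS, with compounds for 15 min, then 250 uM DTT for 30 min, room temperature, dark. Fluorescence 525/598 nm read; normalized to DMSO and 10 uM DA3003; Hill fit.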
Turning to `CC(C)c1cccc(C(C)C)c1NC(=O)Nc1ccc(Sc2ccc([N+](=O)[O-])cc2)cc1`, the “redox activity (% of DA3003)” value is -5.58% (inactive).
Consider `COc1ccc(C(=O)O[C@H]2C=COC=C3C=C4C(=O)N(C)C(=S)C(=O)N4[C@@H]32)cc1Oc1cc(C=O)ccc1O`, for which the “redox activity (% of DA3003)” value was -0.411% [at 25.6 µM] (inactive).
As for `Cc1cc(C)c(-n2cc(C)c3c(Cl)nc(C)nc32)c(C)c1`, the figure is -4.02% (inactive); as for `Cc1ccc(F)cc1S(=O)(=O)N[C@@H]1CCN(Cc2ccc(OC(C)C)cc2)C1`, 1.36% (inactive); as for `CC1(C)Oc2ncnc(N)c2N=C1c1ccc(C23CCC(CC(=O)O)(CC2)CC3)cc1`, 5% (inactive).
As for `COC(=O)N1CCC(n2ncc3c(N4CCOCC4)nc(-c4ccc(NC(=O)NC5CC5)cc4)nc32)CC1`, the figure is 16.4% (inactive).
As for `C/C=C(\C)C(=O)OC1C=C(C)CC(OC(=O)c2ccc(O)cc2)C2C1(C)CCC2(O)C(C)C` (centres undefined), the figure is 19.1% [at 25.6 µM] (inactive).
`Cc1nc(C#Cc2ccnc(Cl)c2)c(C)n1-c1ccc(OC(F)(F)F)cc1`: the “redox activity (% of DA3003)” value was -6.85% (inactive).
As for `Cc1ccc(-c2ncccn2)c(C(=O)N2C[C@H](COc3ccc(F)cn3)CC[C@H]2C)c1`, the figure is 13% (inactive); as for `C[C@H]1[C@H](/C=C/c2ccc(-c3ccccc3C#N)cn2)[C@@H]2[C@@H](C)OC(=O)[C@@H]2C[C@@H]1C`, 4.52% (inactive); as for `COc1c2c(c(C)c3c1C(=O)OC3)O[C@@]1(C)C[C@@H](OC(C)=O)[C@]34O[C@](OC)(CC[C@]3(C)[C@H]1C2)OC4(C)C`, 12.2% [at 25.6 µM] (inactive).
With `COc1cc(C(C)C)c(Oc2cnc(N)nc2N)cc1I` the figure was -0.496% (inactive); with `CC(C)(C)c1ccc(C(=O)Nc2cc(Cl)c(Br)cc2C(=O)O)cc1`, 7.55% (inactive).
As for `CC(C)Oc1ccc(-c2cnc3c(-c4ccnc5ccccc45)cnn3c2)cc1`, the figure is -0.385% (inactive).

The values are drawn from PubChem BioAssay (NCATS).
